Hits are enriched below; roughly 3.4% of the tested compounds scored in any of these assays.
Gli-Sufu antag – Gli-Sufu pathway antagonism. Sufu-KO-LIGHT fibroblasts, Gli luciferase reporter luminescence. inhibition, % at 5 µM. 340,000 tested, 0.74% active. AID 588413;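 active = inhibition above about 55%, limit read from the data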;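 also: 0% = DMSO-treated cells and 100% = wells with medium but no cells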
SMARCA2 act – increases SMARCA2 function in MMTV reporter cells; MG213 cells, MMTV-luciferase reporter, dexamethasone, overnight; activation, % at 9.1 µM; 370,000 tested, 1% active; in the data active = activation above about 7.8%;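 also: 0% = vehicle wells and 100% = reference activator wells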
COUP-TFII inh – NR2F2 (human) inhibition, primary screen | P24468 | HEK293T NGFI-A luciferase reporter, luminescence | inhibition, % at 8.6 µM | 370,000 tested, 0.7% active | AID 686940;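 active = inhibition above a per-plate cutoff, mean inhibition of test wells between control levels plus 3 SD, cut at about 38% in these data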;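 also: cells cotransfected with COUP-TFII expression vector driving the NGFI-A reporter; 0% = median of COUP-TF2 test wells and 100% = reporter-only cells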
Target sequence (P24468 whole entry, looked up): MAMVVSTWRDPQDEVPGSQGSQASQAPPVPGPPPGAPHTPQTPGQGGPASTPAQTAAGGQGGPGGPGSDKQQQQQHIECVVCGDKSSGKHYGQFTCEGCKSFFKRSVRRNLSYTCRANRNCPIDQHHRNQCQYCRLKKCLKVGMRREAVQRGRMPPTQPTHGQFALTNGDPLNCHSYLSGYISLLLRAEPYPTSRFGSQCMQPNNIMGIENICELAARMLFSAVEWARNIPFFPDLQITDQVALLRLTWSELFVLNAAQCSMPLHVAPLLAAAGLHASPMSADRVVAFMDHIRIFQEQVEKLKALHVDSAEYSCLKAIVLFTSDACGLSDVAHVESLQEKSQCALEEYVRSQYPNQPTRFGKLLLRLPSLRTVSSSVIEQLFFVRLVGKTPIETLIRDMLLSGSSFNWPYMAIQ
H9c2 protect – modulators protecting cardiomyocytes from myocardial damage; 360,000 tested, 0.63% active; H9c2 cardiomyocytes, H2O2 injury protection, ATPLite, 2 h; protection from H2O2 cell death, % at 20 µM; AID 588492;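 active = compounds giving at least 50% protection of heart cells from peroxide-induced death in the single-dose screen, raw or plate-pattern-corrected value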;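 also: 0% = DMSO wells with peroxide and 100% = DMSO wells without peroxide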
GAA850 FXN act – activators of GAA850 frataxin (FXN) promoter; HEK293 lucGAA850 FXN promoter luciferase reporter, 24 h; percent of 10 µM SAHA response; 360,000 tested, 0.56% active; activation, % at 6 µM;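 active = activation above the average of all compounds screened plus 3 SD, cutoff fixed separately per campaign, cut at about 7.5% in these data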;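 also: 0% = DMSO wells and 100% = 10 µM SAHA wells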
GalR3 antagonist – human GalR3 antagonism; O60755; HEK293 GalR3-CNG cAMP membrane potential fluorescence; galR3 body fused to GalR1 C-terminus; inhibition, % at 3 µM; 360,000 tested, 0.44% active;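 active = inhibition above the screen-wide average plus 3 SD, cut at about 13% in these data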;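 also: forskolin and galanin both at EC90 stimulate the cells; cAMP rise reported by CNG channel membrane potential dye signal; 0% = forskolin plus galanin with DMSO and 100% = forskolin alone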
Gli-Sufu confirm – confirmation of Gli-SUFU pathway antagonists; shares compounds with Gli-Sufu antag; Sufu-KO-LIGHT cells, Gli luciferase reporter, luminescence; inhibition, % at 5 µM; 2,500 tested, 40% active;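 active = mean inhibition at 5 µM reaching about 45%, limit read from the data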;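 also: plate controls were DMSO-treated cells for no effect and wells lacking cells for full effect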
Gli cytotox – counter-screen for Gli-SUFU antagonists: cytotoxicity | Sufu-KO-LIGHT cells cytotoxicity, ATP luminescence | shares compounds with Gli-Sufu antag | cytotoxicity, % at 5 µM | 2,500 tested, 32% active | AID 651994;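 active = mean cytotoxicity at 5 µM above about 25%, limit read from the data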;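 also: cells exposed to compound overnight for roughly 16 to 18 hours; plate controls were DMSO wells with cells for no effect and medium without cells for full effect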
Wnt3a counter – Wnt3a reporter inhibition counter-screen. shares compounds with Gli-Sufu antag. Wnt-LIGHT cells, Wnt3a-driven luciferase reporter, luminescence. inhibition, % at 6.25 µM. 2,500 tested, 20% active;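 active = mean inhibition above about 25%, limit read from the data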
Numbers without * were called inactive; / = no result given.

SMILES | Gli-Sufu antag | SMARCA2 act | COUP-TFII inh | H9c2 protect | GAA850 FXN act | GalR3 antagonist | Gli-Sufu confirm | Gli cytotox | Wnt3a counter
COc1ccc(CNS(=O)(=O)c2csc(C(N)=O)c2)cc1OC | 55.2* | 0.1 | -8.8 | -0.6 | 2.6 | -5.3 | 21.9 | 3.3 | -25.2
Cc1nc(-c2ccc(S(=O)(=O)NCc3ccccn3)s2)cs1 | -2.1 | -3.5 | -1.0 | -0.4 | 0.0 | -7.8 | / | / | /
N#CCC[C@H]1CC[C@]2(CCCN(C(=O)C3CCCCC3)C2)O1 | / | 3.6 | -6.6 | / | / | / | / | / | /
COc1ccc(Cn2c(C)nc3ccc([N+](=O)[O-])cc3c2=O)cc1 | 60.9* | -2.4 | 2.8 | -9.2 | 1.3 | -9.8 | 32.5 | 23.9 | -11.5
COc1ccc(OC)c(N(C)S(=O)(=O)c2ccc3c(c2)N(C(C)=O)CCO3)c1 | -2.2 | -2.3 | -4.0 | 5.8 | -0.6 | -8.7 | / | / | /
COc1ccc(/C=C/c2cccc[n+]2C)c(O)c1 | 33.7 | -3.2 | -1.3 | 3.2 | 0.3 | -3.0 | / | / | /
O=C(NCCCN1CCOCC1)c1ccccc1 | 61.3* | -1.7 | -10.1 | -1.1 | 1.5 | -0.1 | 28.5 | 13.0 | 2.9
O=S(=O)(NCC1CCC(NS(=O)(=O)c2c(F)cccc2F)CC1)c1ccc2c(c1)OCCO2 (centres undefined) | 0.4 | -1.2 | 14.7 | -0.2 | -0.3 | -3.5 | / | / | /
Cc1ccc(S(=O)(=O)N2C[C@@H]3CCCC[C@@H]3[C@@H](C)[C@H]2c2cn(Cc3ccccc3)c3ccccc23)cc1 | 87.5* | 3.2 | -16.9 | -19.1 | 1.2 | -4.7 | 84.9* | 31.6* | 7.5
N/C(=N\OC(=O)c1ccc2ccccc2c1)c1ccncc1 | -62.9 | 6.2 | -47.7 | -17.2 | 2.4 | -1.4 | / | / | /
CCOC(=O)C1(CCOc2ccccc2)CCN(C(=O)c2ccc(-n3cccn3)cc2)CC1 | 22.8 | -1.3 | 26.9 | -10.7 | 1.4 | -5.9 | / | / | /
Cc1cc(C(=O)COc2cccnc2[N+](=O)[O-])c(C)n1Cc1cccs1 | 70.9* | -4.6 | 22.9 | -20.7 | -6.3 | 1.2 | 27.8 | 20.9 | 49.1*
CCOC(=O)[C@@H]1CSCCS(=O)(=O)N1C(=O)[C@H](Cc1ccccc1)NC(=O)OC(C)(C)C | / | 0.1 | -0.2 | / | / | -1.2 | / | / | /
COc1cccc(/C=C2\CC3(OC(=O)c4ccc(Cl)cc4)CCCN2C3)c1 (centres undefined) | / | 1.6 | -13.9 | / | / | / | / | / | /
COc1cccc(C(=O)NCCN2CCN(c3ccc(Cl)cc3)CC2)c1 | 50.5 | -8.0 | 13.1 | -1.5 | -0.2 | / | 23.1 | 4.3 | -37.9
CCC(C(=O)NCCC(C)C)n1ccc2cc(S(=O)(=O)N3CCCCC3)ccc21 (centres undefined) | 67.2* | / | / | -9.5 | -5.3 | / | 44.9 | 23.4 | -9.3
CCOC(=O)[C@H]1[C@H]2COc3ccc(OC)cc3[C@@H]2N2C(=O)c3cc(OC)c(OC)cc3NC(=O)[C@@]12C | 98.8* | 0.8 | -15.2 | 9.0 | -0.2 | -6.3 | 17.7 | -9.4 | 13.2
COc1ccc(S(=O)(=O)N2CCC3CC2c2c(-c4ccc(C(F)(F)F)cc4)cccc23)cc1 (centres undefined) | / | -2.1 | -18.4 | -0.9 | / | -6.3 | / | / | /
Cn1c(Cc2csc(N)n2)nnc1SCC(=O)NCc1ccccc1 | 95.2* | 0.7 | 5.3 | 0.3 | 0.7 | -0.7 | 3.6 | 2.5 | -17.4
CCCCC[n+]1ccn(-c2nc3ccccc3nc2[N-]S(=O)(=O)c2ccccc2)c1 | 12.4 | -3.2 | 12.2 | 5.0 | -0.5 | -4.9 | / | / | /
O=C(C[C@H]1C/C=C\C[C@H](NC(=O)OCC2c3ccccc3-c3ccccc32)C(=O)OC[C@@H]2CCCN2C1=O)N[C@H](CO)Cc1ccccc1 | 50.2 | / | / | -3.5 | 0.5 | / | 45.8* | 11.4 | -7.5
Cc1cccc(C(=O)Nc2cccc(C(=O)N/N=C/c3cccc(C)n3)c2)c1 | -13.2 | 1.5 | -9.4 | 15.0 | 2.0 | -4.9 | / | / | /

High-throughput results (PubChem BioAssay)
